Test results from PubChem BioAssay (NCATS).
Results filed as inconclusive are left out. Values without a mark were called inactive. Calls of active or inactive are those of the source. Calls follow the shape of the dose curve; as a rule, active = well fitted cell-killing curve with a large enough effect; inconclusive = small, poorly fitted or top-dose-only effect, or effect the other way; inactive = no such curve, though single readings can be large or run the other way.

Experiments:
[1] = Quantitative High-Throughput drug screen in 47 multiple myeloma cell lines against the NCATS MIPE library collection: LP1_DSMZ cell viability assay (AID 1918982); also: nearly all actives have a fitted effect of over 35% in size
Outline: (§1)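 ATP-based CellTiter-Glo luminescence after 48 h drug exposure (37 °C, 5% CO2) of 500 myeloma cells per well. DMSO-only wells set 100% viability, media-only wells 0%; MIPE 4.0 library added by pin tool.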

[2] = Quantitative High-Throughput drug screen in 47 multiple myeloma cell lines against the NCATS MIPE library collection: KMS34_JCRB cell viability assay (AID 1918985); also: nearly all actives have a fitted effect of over 40% in size
Outline: as §1

[3] = Quantitative High-Throughput drug screen in 47 multiple myeloma cell lines against the NCATS MIPE library collection: OCIMY7_PLB cell viability assay (AID 1918987); also: nearly all actives have a fitted effect of over 65% in size
Outline: as §1

[4] = Quantitative High-Throughput drug screen in 47 multiple myeloma cell lines against the NCATS MIPE library collection: U266_ATCC cell viability assay (AID 1919864); also: nearly all actives have a fitted effect of over 35% in size
Outline: as §1

[5] = Quantitative High-Throughput drug screen in 47 multiple myeloma cell lines against the NCATS MIPE library collection: XG1_PLB cell viability assay (AID 1919866); also: nearly all actives have a fitted effect of over 35% in size
Outline: as §1

[6] = Quantitative High-Throughput drug screen in 47 multiple myeloma cell lines against the NCATS MIPE library collection: VP6_DJ cell viability assay (AID 1919867); also: nearly all actives have a fitted effect of over 40% in size
Outline: as §1

[7] = Quantitative High-Throughput drug screen in 47 multiple myeloma cell lines against the NCATS MIPE library collection: UTMC2_PLB cell viability assay (AID 1919868); also: nearly all actives have a fitted effect of over 55% in size
Outline: as §1

[8] = Quantitative High-Throughput drug screen in 47 multiple myeloma cell lines against the NCATS MIPE library collection: PE2_PLB cell viability assay (AID 1919869); also: nearly all actives have a fitted effect of over 35% in size
Outline: as §1

[9] = Quantitative High-Throughput drug screen in 47 multiple myeloma cell lines against the NCATS MIPE library collection: PCM6_Riken cell viability assay (AID 1919870); also: nearly all actives have a fitted effect of over 30% in size
Outline: as §1

[10] = Quantitative High-Throughput drug screen in 47 multiple myeloma cell lines against the NCATS MIPE library collection: RPMI8226_ATCC cell viability assay (AID 1919871); also: nearly all actives have a fitted effect of over 30% in size
Outline: as §1

[11] = Quantitative High-Throughput drug screen in 47 multiple myeloma cell lines against the NCATS MIPE library collection: OPM2_DSMZ cell viability assay (AID 1919872); also: nearly all actives have a fitted effect of over 30% in size
Outline: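 qHTS of the MIPE 4.0 collection: 500 myeloma cells/well, 48 h drug exposure at 37C in 5% CO2, then CellTiter-Glo for 5 min at room temperature before luminescence reading.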

[12] = Quantitative High-Throughput drug screen in 47 multiple myeloma cell lines against the NCATS MIPE library collection: KMS28PE_JCRB cell viability assay (AID 1918983); also: nearly all actives have a fitted effect of over 35% in size
Outline: as §1

[13] = Quantitative High-Throughput drug screen in 47 multiple myeloma cell lines against the NCATS MIPE library collection: L363_DSMZ cell viability assay (AID 1918984); also: nearly all actives have a fitted effect of over 40% in size
Outline: as §1

[14] = Quantitative High-Throughput drug screen in 47 multiple myeloma cell lines against the NCATS MIPE library collection: OPM1_PLB cell viability assay (AID 1918989); also: nearly all actives have a fitted effect of over 40% in size
Outline: as §1

[15] = Quantitative High-Throughput drug screen in 47 multiple myeloma cell lines against the NCATS MIPE library collection: XG6_PLB cell viability assay (AID 1919865); also: nearly all actives have a fitted effect of over 40% in size
Outline: as §1

[16] = Quantitative High-Throughput drug screen in 47 multiple myeloma cell lines against the NCATS MIPE library collection: KMS11_JCRBsus cell viability assay (AID 1919873); also: nearly all actives have a fitted effect of over 50% in size
Outline: as §1

[17] = Quantitative High-Throughput drug screen in 47 multiple myeloma cell lines against the NCATS MIPE library collection: KMS28BM_JCRB cell viability assay (AID 1919874); also: nearly all actives have a fitted effect of over 35% in size
Outline: as §1

[18] = Quantitative High-Throughput drug screen in 47 multiple myeloma cell lines against the NCATS MIPE library collection: OCIMY5_PLB cell viability assay (AID 1918988); also: nearly all actives have a fitted effect of over 65% in size
Outline: as §1

[19] = Quantitative High-Throughput drug screen in 47 multiple myeloma cell lines against the NCATS MIPE library collection: SKMM1_PLB cell viability assay (AID 1919863); conditions: SKMM1 myeloma viability, CellTiter-Glo ATP, 48 h; viability: stronger effect = lower value; also: nearly all actives have a fitted effect of over 35% in size; as to viability: series mostly up to about 46 µM
Outline: as §1
Potency is read from the fitted curve at half-maximal effect.

Compound | Potency [1] | Potency [2] | Potency [3] | Potency [4] | Potency [5] | Potency [6] | Potency [7] | Potency [8] | Potency [9] | Potency [10] | Potency [11] | Potency [12] | Potency [13] | Potency [14] | Potency [15] | Potency [16] | Potency [17] | Potency [18] | Potency [19] | viability [19]
Cc1cc(Cl)ccc1OCCCC(=O)NO | 26.4 µM (active) | 26.4 µM (active) | 0.59 µM (active) | 14.8 µM (active) | 1.05 µM (active) | 3.72 µM (active) | 9.35 µM (active) | 7.43 µM (active) | 2.35 µM (active) | inactive | inactive |  |  |  |  |  |  |  |  | 
O=c1oc2cc(O)ccc2s1 |  |  |  |  | inactive | inactive |  | inactive |  |  | inactive | inactive | inactive | inactive | inactive | inactive | inactive |  |  | 
C[C@@H](N)C1CCC(C(=O)Nc2ccncc2)CC1 (stereo partly specified) | inactive | inactive | 11.8 µM (active) |  | 9.35 µM (active) |  |  | 16.6 µM (active) | 14.8 µM (active) | inactive | inactive |  |  |  | 5.9 µM (active) | inactive | inactive | 11.8 µM (active) |  | 
CN(C)c1ccc(O)c2c1C[C@H]1C[C@H]3[C@H](N(C)C)C(=O)C(C(N)=O)=C(O)[C@@]3(O)C(=O)C1=C2O |  | 16.6 µM (active) | 10.5 µM (active) | 5.9 µM (active) |  |  |  | 20.9 µM (active) | 18.7 µM (active) |  | 20.9 µM (active) | 20.9 µM (active) |  |  |  |  |  | 9.35 µM (active) |  | 
COc1cc(OC)c(C(=O)CCCN2CCCC2)c(OC)c1 | inactive | inactive |  | inactive | inactive |  |  | inactive |  |  | inactive |  |  | inactive |  | inactive |  | inactive |  | 
Nc1nc(Cl)nc2c1ncn2[C@H]1C[C@H](O)[C@@H](CO)O1 | inactive |  | 0.001 µM (active) |  |  | 3.72 µM (active) |  | 14.8 µM (active) |  | inactive | inactive |  |  | 18.7 µM (active) |  | 5.26 µM (active) | 4.18 µM (active) |  |  | 
COc1cc2nc(N3CCN(C(=O)C4CCCO4)CC3)nc(N)c2cc1OC (stereo unspecified) |  |  |  | inactive |  |  |  | inactive |  | inactive | inactive | inactive | 1.48 µM (active) |  |  |  |  |  |  | 
CC[C@]1(O)C[C@H]2CN(CCc3c([nH]c4ccccc34)[C@@](C(=O)OC)(c3cc4c(cc3OC)N(C=O)[C@H]3[C@@](O)(C(=O)OC)[C@H](OC(C)=O)[C@]5(CC)C=CCN6CC[C@]43[C@@H]65)C2)C1 |  | 0.0019 µM (active) | 0.0235 µM (active) |  |  |  |  |  |  | 0.0093 µM (active) | 0.003 µM (active) | 0.0047 µM (active) | 0.132 µM (active) | 0.0053 µM (active) |  |  |  |  | 0.0053 µM (active) | 
Nc1cccc2c1CN(C1CCC(=O)NC1=O)C2=O (stereo unspecified) |  | inactive | 0.0382 µM (active) | inactive | 3.03 µM (active) | 4.81 µM (active) |  |  | inactive |  | inactive | 0.171 µM (active) |  | inactive | inactive |  | inactive | inactive |  | 122%
CS(=O)(=O)OCCCCOS(C)(=O)=O |  | inactive | inactive |  | inactive |  |  | inactive |  |  | inactive | 13.2 µM (active) |  | inactive |  | inactive | inactive | 5.9 µM (active) |  | 
COC1=C(OC)C(=O)C(CCCCCCCCCCO)=C(C)C1=O |  |  | 16.6 µM (active) |  | 16.6 µM (active) | 14.8 µM (active) |  | 26.4 µM (active) | 16.6 µM (active) | inactive | inactive | 14.8 µM (active) | 14.8 µM (active) |  |  | 14.8 µM (active) |  | 20.9 µM (active) |  | 
COCCCOc1ccnc(CS(=O)c2nc3ccccc3[nH]2)c1C (stereo unspecified) |  | inactive |  | inactive | inactive | 4.69 µM (active) |  | inactive | inactive |  | inactive | inactive | inactive | inactive | 10.5 µM (active) | inactive | inactive |  |  | 
O=C(CCc1ccc(O)cc1)c1c(O)cc(O)cc1O |  |  | 0.148 µM (active) | inactive | 0.132 µM (active) | 0.418 µM (active) | 0.332 µM (active) | 5.26 µM (active) | 0.235 µM (active) | 4.69 µM (active) | 3.32 µM (active) | 0.935 µM (active) | 0.935 µM (active) | 1.18 µM (active) | 0.118 µM (active) |  | inactive | 0.132 µM (active) | 1.05 µM (active) | 
